Source: PubChem BioAssay
The source made the active and inactive calls.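 The calls were made as follows, unless noted: active = normalized viability below 100% at a tested concentration; inactive = the rest.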

Key:
[1] = sensitizers of A549 cells to miR-34 induction, primary screen, imaging, A549 dox-inducible miR-34, nuclei and caspase counts (AID 1347080;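 active = compounds whose cell count with miR-34 switched on is under 0.7 times the count with it off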); conditions: A549 miR-34 inducible, Hoechst nuclei count, 48 h
[2] = survival rescue of mitochondrial mutant cells in low glucose, primary screen, MELAS cybrids, Rieske KO mouse fibroblasts, CellTiter-Glo (AID 1508586;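 active = mean z-score across replicates of 1.96 or higher in either the MELAS or the Rieske mutant cell line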;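 also: z relative to plate mean and SD of compound and empty wells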)
[3] = ovarian cancer cell viability with rucaparib, profiling panel, oncology-focused library, rucaparib conditional (AID 1508598); conditions: patient-derived ovarian cancer cells, CellTiter-Glo viability, 144 h, stronger effect = lower value
[4] = stronger effect = lower value, cell number ratio, induced over uninduced
[5] = measured here: relative caspase fold change +Dox/-Dox
[6] = measured here: total cells with miR-34 induction, stronger effect = lower value
[7] = measured here: total cells without miR-34 induction
[8] = MELAS cybrid survival, CellTiter-Glo 48 h, stronger effect = higher value
[9] = Rieske KO mouse fibroblast survival, CellTiter-Glo 72 h
[10] = at 0.000305 µM, OCI-C5x cells, with rucaparib 10 µM, 100% = cells with rucaparib alone
[11] = at 0.000305 µM, OCI-C5x cells, without rucaparib
[12] = at 0.000305 µM, OCI-P5x cells, with rucaparib 20 µM, 100% = cells with rucaparib alone
[13] = at 0.000305 µM, OCI-P5x cells, without rucaparib
[14] = at 0.00122 µM, OCI-C5x cells, with rucaparib 10 µM, 100% = cells with rucaparib alone
[15] = at 0.00122 µM, OCI-C5x cells, without rucaparib
[16] = at 0.00122 µM, OCI-P5x cells, with rucaparib 20 µM, 100% = cells with rucaparib alone
[17] = at 0.00122 µM, OCI-P5x cells, without rucaparib
[18] = at 0.00488 µM, OCI-C5x cells, with rucaparib 10 µM, 100% = cells with rucaparib alone
[19] = at 0.00488 µM, OCI-C5x cells, without rucaparib
[20] = at 0.00488 µM, OCI-P5x cells, with rucaparib 20 µM, 100% = cells with rucaparib alone
[21] = at 0.00488 µM, OCI-P5x cells, without rucaparib
[22] = at 0.0195 µM, OCI-C5x cells, with rucaparib 10 µM, 100% = cells with rucaparib alone
[23] = at 0.0195 µM, OCI-C5x cells, without rucaparib
[24] = at 0.0195 µM, OCI-P5x cells, with rucaparib 20 µM, 100% = cells with rucaparib alone
[25] = at 0.0195 µM, OCI-P5x cells, without rucaparib
[26] = at 0.0781 µM, OCI-C5x cells, with rucaparib 10 µM, 100% = cells with rucaparib alone
[27] = at 0.0781 µM, OCI-C5x cells, without rucaparib
[28] = at 0.0781 µM, OCI-P5x cells, with rucaparib 20 µM, 100% = cells with rucaparib alone
[29] = at 0.0781 µM, OCI-P5x cells, without rucaparib
[30] = at 0.313 µM, OCI-C5x cells, with rucaparib 10 µM, 100% = cells with rucaparib alone
[31] = at 0.313 µM, OCI-C5x cells, without rucaparib
[32] = at 0.313 µM, OCI-P5x cells, with rucaparib 20 µM, 100% = cells with rucaparib alone
[33] = at 0.313 µM, OCI-P5x cells, without rucaparib
[34] = at 1.25 µM, OCI-C5x cells, with rucaparib 10 µM, 100% = cells with rucaparib alone
[35] = at 1.25 µM, OCI-C5x cells, without rucaparib
[36] = at 1.25 µM, OCI-P5x cells, with rucaparib 20 µM, 100% = cells with rucaparib alone
[37] = at 1.25 µM, OCI-P5x cells, without rucaparib
[38] = at 5 µM, OCI-C5x cells, with rucaparib 10 µM, 100% = cells with rucaparib alone
[39] = at 5 µM, OCI-C5x cells, without rucaparib
[40] = at 5 µM, OCI-P5x cells, with rucaparib 20 µM, 100% = cells with rucaparib alone
[41] = at 5 µM, OCI-P5x cells, without rucaparib

CCCc1ccc(OCC(=O)N(Cc2nc(-c3cccnc3)no2)C(C)C)cc1
inactive: fold change [1, 4] 0.834 | z-score [2, 8] -0.333 | viability [3, 10] 116% | viability [3, 11] 115% | viability [3, 13] 106% | viability [3, 14] 125% | viability [3, 15] 122% | viability [3, 16] 102% | viability [3, 18] 129% | viability [3, 19] 104% | viability [3, 20] 105% | viability [3, 21] 101% | viability [3, 22] 118% | viability [3, 23] 110% | viability [3, 25] 102% | viability [3, 26] 134% | viability [3, 27] 114% | viability [3, 28] 104% | viability [3, 29] 103% | viability [3, 30] 120% | viability [3, 31] 110% | viability [3, 33] 101% | viability [3, 34] 115% | viability [3, 35] 112% | viability [3, 36] 103% | viability [3, 39] 111% | viability [3, 41] 100%
0.57: fold change [1, 5]
6670: cell count [1, 6]
0.238: z-score [2, 9]
7990: cell count [1, 7]
active: viability [3, 12] 98% | viability [3, 17] 98.6% | viability [3, 24] 97.5% | viability [3, 32] 98.3% | viability [3, 37] 96.3% | viability [3, 38] 99.7% | viability [3, 40] 93.2%

CCN1CCN(C(=O)NC(C(=O)NC2C(=O)N3C2SC(C)(C)C3C(=O)O)c2ccccc2)C(=O)C1=O (centres undefined)
10000: cell count [1, 7]
1.67: fold change [1, 5]
inactive: fold change [1, 4] 0.885 | z-score [2, 8] -0.177
8860: cell count [1, 6]
-0.164: z-score [2, 9]

C[C@]12C=CC(=O)C=C1CC[C@@H]1[C@H]2C(=O)C[C@@]2(C)[C@H]1CC[C@@]2(O)C(=O)CO
-0.016: z-score [2, 9]
7790: cell count [1, 6]
8660: cell count [1, 7]
inactive: fold change [1, 4] 0.899 | z-score [2, 8] -0.304 | viability [3, 10] 112% | viability [3, 11] 111% | viability [3, 14] 111% | viability [3, 15] 107% | viability [3, 18] 107% | viability [3, 19] 102% | viability [3, 22] 110% | viability [3, 23] 102% | viability [3, 26] 109% | viability [3, 27] 101% | viability [3, 30] 120% | viability [3, 34] 111% | viability [3, 38] 115%
active: viability [3, 12] 93.3% | viability [3, 13] 93.5% | viability [3, 16] 95.9% | viability [3, 17] 93.2% | viability [3, 20] 91% | viability [3, 21] 90.1% | viability [3, 24] 88.4% | viability [3, 25] 84.5% | viability [3, 28] 85% | viability [3, 29] 88.3% | viability [3, 31] 94.4% | viability [3, 32] 85.2% | viability [3, 33] 78.8% | viability [3, 35] 97.7% | viability [3, 36] 85.8% | viability [3, 37] 76.5% | viability [3, 39] 98.1% | viability [3, 40] 75.2% | viability [3, 41] 77.4%
0.898: fold change [1, 5]

COc1cc(C(=O)NC2CCN(C)CC2)ccc1Nc1ncc2c(n1)N(C1CCCC1)CC(F)(F)C(=O)N2C
0.442: fold change [1, 5]
inactive: fold change [1, 4] 1.05 | z-score [2, 8] -0.321 | viability [3, 10] 103% | viability [3, 15] 102% | viability [3, 18] 111% | viability [3, 19] 105%
1280: cell count [1, 7]
1340: cell count [1, 6]
-2.73: z-score [2, 9]
active: viability [3, 11] 98.4% | viability [3, 12] 95.2% | viability [3, 13] 86.9% | viability [3, 14] 97.8% | viability [3, 16] 99.5% | viability [3, 17] 93.6% | viability [3, 20] 89.4% | viability [3, 21] 69.2% | viability [3, 22] 73.1% | viability [3, 23] 61.3% | viability [3, 24] 68.6% | viability [3, 25] 21.8% | viability [3, 26] 64% | viability [3, 27] 42.6% | viability [3, 28] 63% | viability [3, 29] 15.8% | viability [3, 30] 39.9% | viability [3, 31] 27.3% | viability [3, 32] 70.3% | viability [3, 33] 15.5% | viability [3, 34] 31% | viability [3, 35] 19.6% | viability [3, 36] 66.4% | viability [3, 37] 17.5% | viability [3, 38] 25.7% | viability [3, 39] 19.7% | viability [3, 40] 53.1% | viability [3, 41] 17.9%

CCCCCCCCCCCCCCCC(=O)OC1C(SC)OC(C(NC(=O)C2CC(CCC)CN2C)C(C)Cl)C(O)C1O (centres undefined)
inactive: fold change [1, 4] 0.883 | z-score [2, 8] -0.438
10500: cell count [1, 7]
9240: cell count [1, 6]
-0.237: z-score [2, 9]
0.558: fold change [1, 5]

CCOC(=O)c1cnc2ccc(-c3cncc(NS(=O)(=O)c4ccccc4)c3)cn12
active: viability [3, 11] 99.1% | viability [3, 13] 99.9% | viability [3, 17] 95.7% | viability [3, 21] 94.6% | viability [3, 25] 94.3% | viability [3, 26] 91.1% | viability [3, 27] 74.3% | viability [3, 28] 88.7% | viability [3, 29] 48.1% | viability [3, 30] 69.7% | viability [3, 31] 46.2% | viability [3, 32] 66.1% | viability [3, 33] 23.4% | viability [3, 34] 52.2% | viability [3, 35] 37% | viability [3, 36] 46.2% | viability [3, 37] 13.9% | viability [3, 38] 4.93% | viability [3, 39] 22.5% | viability [3, 40] 14.6% | viability [3, 41] 8.51%
0.8: z-score [2, 9]
1860: cell count [1, 7]
1650: cell count [1, 6]
0.323: fold change [1, 5]
inactive: fold change [1, 4] 0.888 | z-score [2, 8] 0.296 | viability [3, 10] 115% | viability [3, 12] 102% | viability [3, 14] 121% | viability [3, 15] 102% | viability [3, 16] 101% | viability [3, 18] 129% | viability [3, 19] 105% | viability [3, 20] 107% | viability [3, 22] 122% | viability [3, 23] 112% | viability [3, 24] 102%
